The values below come from PubChem BioAssay.

The structures appear in SMILES notation. Calls of active or inactive are those of the source.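 The calls were made as follows, unless noted: active = inhibition above 20% together with a positive visual image hit; inconclusive = visual image hit but inhibition not above 20%; inactive = no visual image hit.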

Assay [1] in a line: inhibitors of TNFa-induced NFkB p65 translocation, primary screen, imaging, HUVEC, MLSMR starter and 10KST1 sets (AID 438).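 Also: compound added about 3h40 before a 20 min TNFalpha stimulation.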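 As to inhibition: signal is the nuclear over cytoplasmic p65 intensity ratio per well.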 The conditions noted are these: HUVEC TNFa-induced p65 nuclear translocation; cell count: measured here: nuclei count (cytotoxicity indicator), at 2.08 µM; inhibition: at 2 µM, stronger effect = higher value, 0% TNFa-plus-vehicle, 100% no-TNFa wells.
A short description of assay [2]: inhibitors of mutant huntingtin aggregation, primary screen, imaging, exon1htt(103Q)mCFP cells, high-content imaging (AID 483;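 active = visual image review flags a hit and inhibition of aggregation exceeds 20%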;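 also: compound exposure lasted 3 days before fixation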;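 as to nuclei count: percent of the per-plate median nuclei count of sample wells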). The following applies: exon1htt(103Q)mCFP cell line, aggregate imaging, at 2 µM; inhibition of aggregation: stronger effect = higher value; nuclei count: measured here: cell count, toxicity.
Assay [3] in a line: inhibitors of E-selectin induction by TNFa, primary screen, imaging, HUVEC, immunofluorescence, MLSMR starter and 10KST1 sets (AID 487;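 active = visually confirmed hit in the image check and inhibition above 20%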;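 as to inhibition: signal is fraction of cell area covered by stained E-selectin grains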;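 as to nuclei count: 100% = median nuclei count of all wells on the same plate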). The following applies: HUVEC TNFalpha-induced E-selectin immunofluorescence imaging, at 2 µM; inhibition: stronger effect = higher value; nuclei count: measured here: cell number, toxicity.
Assay [4] concerns the target Voltage-gated potassium channel subunit beta-2 (Rattus norvegicus) (UniProt P62483). Nature of the assay: KvBeta enzyme negative modulators, primary screen, biochemical, NADPH fluorescence (AID 622;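 active = fluorescence slope higher than the sample average by over 3 SD, cut at about -0.22 in these data, passing the limit was not always enough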;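 also: slope of raw intensity against log time taken from 70 to 1610 s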). The following applies: recombinant KvBeta, 4-cyanobenzaldehyde reduction, at 10 µM, stronger effect = higher value.
Assay [5] has the same target. Kind of assay: KvBeta positive modulators, primary screen, biochemical, NADPH fluorescence (AID 623;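 active = NADPH fluorescence slope more negative than the mean of all samples by about 3 SD, 99.7% confidence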;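 also: fluorescence intensity change per second fitted from 20 to 320 s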). The conditions noted are these: Recombinant KvBeta, NADPH fluorescence decrease slope, 10 min; at 10 µM; stronger effect = lower value.
Assay [6] has as its target Alpha-2C adrenergic receptor (Homo sapiens) (UniProt P18825). Kind of assay: modulators of alpha2C/GIRK thallium flux, primary screen, cell-based, HEK293 alpha2C/GIRK1/2 (AID 624;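 active = fluorescence slope after compound addition differing from the mean of all screened samples at 99.7% confidence, in either direction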;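 also: slope of fluorescence ratio to pre-addition baseline per second over 15 to 24 s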). The following applies: thallium flux BTC fluorescence, at 10 µM, actives lie on both sides.
Assay [7] is described as follows: inhibitors of Sendai virus-induced IRF3 signaling, primary screen, TLR/RLR signaling modifier project, cell-based, Sendai virus stimulus, luciferase, 10K MLSCN set (AID 602276;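 active = inhibition at or above 50% at 10 µM; inactive = inhibition below 50%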;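 also: firefly luciferase from ISG56 promoter only with Renilla not read in this screen; 0% = Sendai virus plus DMSO and 100% = medium plus DMSO without virus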). The following applies: HEK293 RL24 IRF3 luciferase reporter, at 10 µM, stronger effect = higher value. For orientation: In a reporter assay the amount or activity of a reporter protein is the signal.

Assay [8] can be described thus: inhibitors of poly I:C-induced TLR3 signaling, primary screen, cell-based, poly I:C stimulus, luciferase, 10K MLSCN set (AID 602277;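 active = inhibition of the reporter signal at or above 50%; inactive = inhibition below 50%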). The conditions noted are these: HEK293-TLR3 RL24 IRF3 luciferase reporter, at 10 µM, stronger effect = higher value.

Sequence of Alpha-2C adrenergic receptor (Homo sapiens) (P18825 whole entry, looked up): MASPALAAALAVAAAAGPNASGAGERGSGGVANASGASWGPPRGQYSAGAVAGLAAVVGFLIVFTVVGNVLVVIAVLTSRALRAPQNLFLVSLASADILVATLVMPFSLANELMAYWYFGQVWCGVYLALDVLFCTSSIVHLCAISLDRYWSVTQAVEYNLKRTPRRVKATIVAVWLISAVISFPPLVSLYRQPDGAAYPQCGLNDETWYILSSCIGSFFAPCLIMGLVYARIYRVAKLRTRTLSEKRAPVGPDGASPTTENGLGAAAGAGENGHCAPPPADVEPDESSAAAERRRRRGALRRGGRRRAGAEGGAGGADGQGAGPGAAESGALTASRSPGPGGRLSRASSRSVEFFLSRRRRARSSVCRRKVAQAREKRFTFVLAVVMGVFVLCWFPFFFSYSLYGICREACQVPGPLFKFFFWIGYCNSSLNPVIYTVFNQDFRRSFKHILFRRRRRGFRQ
Sequence of Voltage-gated potassium channel subunit beta-2 (Rattus norvegicus) (P62483 whole entry, looked up): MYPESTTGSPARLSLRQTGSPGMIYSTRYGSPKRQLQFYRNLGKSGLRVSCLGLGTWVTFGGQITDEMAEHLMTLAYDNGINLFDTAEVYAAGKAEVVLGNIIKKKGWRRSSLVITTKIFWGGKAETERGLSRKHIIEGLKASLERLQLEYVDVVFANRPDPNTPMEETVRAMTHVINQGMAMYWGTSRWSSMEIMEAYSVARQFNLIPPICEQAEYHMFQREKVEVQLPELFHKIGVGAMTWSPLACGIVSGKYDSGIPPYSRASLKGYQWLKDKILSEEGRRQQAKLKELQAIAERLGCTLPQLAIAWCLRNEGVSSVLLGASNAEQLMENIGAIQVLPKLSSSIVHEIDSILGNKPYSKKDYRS

Usually inhibition stands for the drop in the measured response relative to a control, in per cent. As to `CC(=O)Nc1c(C(=O)O)[nH]c2ccccc12`, the cell count in assay [1] was found to be 463. The inhibition in assay [1] was -9.1% (inactive); in assay [3], -46.4% (inactive); in assay [7], 0.607% (inactive); in assay [8], 19.4% (inactive). Besides, the inhibition of aggregation in assay [2] is -7.5% (inactive). Also, the nuclei count in assay [2] amounted to 96%; in assay [3] it was 104%. In addition, in assay [4], the fluorescence slope was -0.367 (inactive). Further, the NADPH fluorescence slope in assay [5] was -2e-05 (inactive). In addition, the slope in assay [6] is 0.00513 (inactive).

For the compound `COc1ccc(NC(=O)CSc2nc3c(c(=O)n2-c2ccccc2OC)SCC3)cc1`, in assay [1], the cell count was 726. For the same compound, the inhibition in assay [1] was -6.7% (inactive); in assay [3], -25.6% (inactive); in assay [7], 4.03% (inactive); in assay [8], 31% (inactive). Also, the inhibition of aggregation in assay [2] is -10.4% (inactive). The results for the nuclei count in assay [2] and in assay [3] were 107% and 106%, respectively. Besides, the fluorescence slope in assay [4] was -0.568 (inactive). Besides, the NADPH fluorescence slope in assay [5] is -5.1e-05 (inactive). Moreover, the slope in assay [6] is 0.00646 (inactive).

Regarding `O=C(O)[C@@H]1CCCN1c1ncnc2sc3c(c12)CCC3`, the cell count in assay [1] was 434. Besides, the inhibition in assay [1] is -5.7% (inactive); in assay [3], -149% (inactive); in assay [7] it was 17.9% (inactive); in assay [8], 13.8% (inactive). In addition, the inhibition of aggregation in assay [2] was 0.1% (inactive). Moreover, the figures for the nuclei count in assay [2] and in assay [3] were 128% and 247%, respectively. In addition, the fluorescence slope in assay [4] is -0.412 (inactive). In assay [5], the NADPH fluorescence slope is -2.3e-05 (inactive). Moreover, the slope in assay [6] was 0.00577 (inactive).

On to `O=C(Nc1nnc(N2CCCCCC2)s1)c1cc(-c2ccc(Br)cc2)on1`, for which the cell count in assay [1] worked out at 890. In addition, the inhibition was 1.2% (inactive) in assay [1], -76.6% (inactive) in assay [3], 5.43% (inactive) in assay [7] and 23.2% (inactive) in assay [8]. Also, in assay [2], the inhibition of aggregation was 5.2% (inactive). Also, the nuclei count in assay [2] is 85.6%; in assay [3], 120%. For the same compound, the fluorescence slope in assay [4] was -0.612 (inactive). In addition, the NADPH fluorescence slope in assay [5] was -2.8e-06 (inactive). In addition, in assay [6], the slope was 0.00651 (inactive).

As for `Cc1noc(/C=C/N(C)C)c1S(=O)(=O)N1CCCC(C(=O)NCCC2=CCCCC2)C1` (centres undefined), the cell count in assay [1] is 518. Besides, the inhibition in assay [1] is 0.9% (inactive); in assay [3] it was -25.3% (inactive); in assay [7], 1.59% (inactive); in assay [8], -0.365% (inactive). In addition, in assay [2], the inhibition of aggregation was -2.1% (inactive). Further, the nuclei count in assay [2] worked out at 105%; in assay [3], 115%. In assay [4], the fluorescence slope was -0.548 (inactive). Also, in assay [5], the NADPH fluorescence slope was -1.2e-05 (inactive). In assay [6], the slope is 0.00579 (inactive).

On to `CCSc1ccccc1C(=O)Nc1cccc(OC)c1`, for which, in assay [1], the cell count was 421. For the same compound, the inhibition in assay [1] is 0.8% (inactive); in assay [3], -1.4% (inactive); in assay [7] it was -8.73% (inactive); in assay [8], -15.7% (inactive). Also, in assay [2], the inhibition of aggregation is -0.9% (inactive). Besides, the results for the nuclei count in assay [2] and in assay [3] were 112% and 75%, respectively. Also, the fluorescence slope in assay [4] was -0.539 (inactive). The NADPH fluorescence slope in assay [5] is -8.4e-05 (inactive). In addition, the slope in assay [6] is 0.00513 (inactive).

For the compound `CCOc1ccccc1NC(=O)CCN1CCN(S(=O)(=O)c2ccc(Br)cc2)CC1`, the cell count in assay [1] came out at 572. The inhibition is -12.3% (inactive) in assay [1], -67.4% (inactive) in assay [3], 12.6% (inactive) in assay [7] and 21.5% (inactive) in assay [8]. Also, the inhibition of aggregation in assay [2] is -10.2% (inactive). For the same compound, the nuclei count in assay [2] was 117%; in assay [3], 65.1%. Besides, the fluorescence slope in assay [4] was -0.526 (inactive). In assay [5], the NADPH fluorescence slope was -5.3e-05 (inactive). Further, the slope in assay [6] is 0.00415 (inactive).

For `C=CCn1c(SCC2=C(C(=O)OCC)C(C)NC(=O)N2)nnc1C1CCCCC1` (centres undefined), the cell count in assay [1] was 468. In addition, the inhibition is 6% (inactive) in assay [1], -85.9% (inactive) in assay [3], 14.6% (inactive) in assay [7] and 27.1% (inactive) in assay [8]. In addition, the inhibition of aggregation in assay [2] is 4.5% (inactive). The nuclei count was 113% in assay [2] and 121% in assay [3]. For the same compound, the fluorescence slope in assay [4] was -0.469 (inactive). Besides, the NADPH fluorescence slope in assay [5] is 5.7e-05 (inactive). In addition, the slope in assay [6] is 0.00672 (inactive).

`Cc1cc(NC(=O)COc2cccc(Oc3ccccc3)c2)no1`: the cell count in assay [1] was determined as 327. In addition, the inhibition in assay [1] was -0.9% (inactive); in assay [3] it was -61% (inactive); in assay [7], 10.8% (inactive); in assay [8] it was 30.5% (inactive). Moreover, the inhibition of aggregation in assay [2] is -11.4% (inactive). Also, the nuclei count in assay [2] is 80.8%; in assay [3], 106%. For the same compound, the fluorescence slope in assay [4] was -0.375 (inactive). Moreover, in assay [5], the NADPH fluorescence slope was -7.6e-05 (inactive). Also, the slope in assay [6] was 0.0048 (inactive).

Turning to `COc1ccc(OC)c(C(C)NC=O)c1` (centres undefined), the cell count in assay [1] was found to be 438. Also, the inhibition in assay [1] is 3% (inactive); in assay [3], -56.8% (inactive); in assay [7], 0.449% (inactive); in assay [8], 23.1% (inactive). Further, the inhibition of aggregation in assay [2] is 14.2% (inactive). Moreover, the nuclei count in assay [2] and in assay [3] was 108% throughout. In assay [4], the fluorescence slope is -0.449 (inactive). Also, in assay [5], the NADPH fluorescence slope is 1.3e-05 (inactive). Besides, the slope in assay [6] is 0.00556 (inactive).

Consider `O=C(CSc1ncnc2c1cnn2-c1ccccc1)Nc1ccccc1`, for which the cell count in assay [1] came out at 316. Moreover, the inhibition in assay [1] is 2.4% (inactive); in assay [3], -42% (inactive); in assay [7] it was 13.5% (inactive); in assay [8] it was 23.8% (inactive). Further, the inhibition of aggregation in assay [2] is 8.4% (inactive). The nuclei count was determined as 106% in assay [2] and 115% in assay [3]. Besides, in assay [4], the fluorescence slope is -0.493 (inactive). In addition, the NADPH fluorescence slope in assay [5] is -1.4e-05 (inactive). The slope in assay [6] was 0.00569 (inactive).

Turning to `CC1CCN(Cc2ccc(NC(=O)C3CCN(c4nnc(-n5cccc5)s4)CC3)cc2)CC1`, in assay [1], the cell count came out at 720. Moreover, the inhibition is -3% (inactive) in assay [1], 44.3% (inactive) in assay [3], 10.3% (inactive) in assay [7] and 44% (inactive) in assay [8]. In assay [2], the inhibition of aggregation was 13.7% (inactive). The results for the nuclei count in assay [2] and in assay [3] were 50.5% and 97.9%, respectively. The fluorescence slope in assay [4] was -0.409 (inactive). Also, the NADPH fluorescence slope in assay [5] is -5.4e-05 (inactive). Moreover, the slope in assay [6] is 0.0059 (inactive).

As for `Cc1cc(N2CCOCC2)nc2ccc(NC(=O)C3CCC(C)CC3)cc12` (centres undefined), in assay [1], the cell count stood at 434. In addition, the inhibition is -2.7% (inactive) in assay [1], -132% (inactive) in assay [3], -9.82% (inactive) in assay [7] and -31.3% (inactive) in assay [8]. In addition, in assay [2], the inhibition of aggregation is -22.1% (inactive). Moreover, the nuclei count in assay [2] was 127%; in assay [3], 123%. In addition, the fluorescence slope in assay [4] is -0.549 (inactive). For the same compound, in assay [5], the NADPH fluorescence slope is 1.5e-05 (inactive). In assay [6], the slope is 0.00409 (inactive).

For `CCC(C)c1ccc(NC(=O)c2cccnc2)cc1` (centres undefined), the cell count in assay [1] was 393. Also, the inhibition is 18% (inactive) in assay [1], -48.5% (inactive) in assay [3], -47.8% (inactive) in assay [7] and -142% (inactive) in assay [8]. The inhibition of aggregation in assay [2] is 2.8% (inactive). Also, the nuclei count was determined as 113% in assay [2] and 130% in assay [3]. Moreover, in assay [4], the fluorescence slope was -0.395 (inactive). In addition, the NADPH fluorescence slope in assay [5] is 3e-05 (inactive). The slope in assay [6] is 0.00669 (inactive).
